Measured values reported in PubChem BioAssay AID588324 (National Center for Advancing Translational Sciences (NCATS), 2011).
Results filed as inconclusive are left out. Values without a mark were called inactive. The source made the active and inactive calls. The call rests on the fitted dose curve; in most records, active means well fitted inhibition curve with a large enough effect; inconclusive means small, poorly fitted or top-dose-only effect; inactive means flat fitted curve, though single readings scatter.

system: Trypanosoma cruzi 6-phosphofructokinase; experiment: Confirmatory Assay to Find Inhibitors of T. brucei phosphofructokinase: Counter Screen against T cruzi PFK; conditions: ADP-Glo luminescence, 45 min; series mostly up to 57.5 µM; activity, negative = inhibition: at the top concentration
Text: Various species of the protozoan family Trypanosomatidae are responsible for a range of serious human diseases in tropical and subtropical areas of the world. […] Many of the disorders caused by trypanosomatids are fatal if left untreated, but most currently used drugs are inefficient and toxic. […] Oxidative metabolism involving the mitochondrial tricarboxylic acid cycle and oxidative phosphorylation are repressed in these parasites, and recent RNA interference (RNAi) experiments have shown that even partial depletion of certain individual glycolytic enzymes can lead to the death of cultured parasites. One such glycolytic enzyme, phosphofructokinase (PFK), catalyzes the formation of fructose-1,6-bisphosphate (F1,6BP) and ADP from fructose-6-phosphate (F6P) and ATP, and in many metabolic circumstances makes an important contribution to the control of flux through the glycolytic pathway. As a specific glycolytic target, PFK is particularly attractive as it catalyzes the first irreversible step in glycolysis, and structural and kinetic studies have shown very substantial and essential differences from corresponding host enzymes, allowing for the discovery of parasite-selective inhibitors. Confirmed qHTS active compounds were tested against T cruzi PFK. A luminescent biochemical assay was performed that used luciferase-based nucleotide detection (ADP-Glo, Promega) to examine the effect of identified actives against another trypanosomal isoform of PFK, namely Trypansoma cruzi, for target specificity. The assay is identical in concept to the T. brucei PFK qHTS assay, but instead uses the T. cruzi isoform of PFK (expressed and purified by U. of Edinburgh). NIH Molecular Libraries Probe Production Network [MLPCN] NIH Chemical Genomics Center [NCGC] Grant: 1 R03 MH092153-01 PI Name: Malcolm Walkinshaw, University of Edinburgh
Substrate buffer was dispensed into white, solid 1536-well plates at 3 uL/well in 0.1M triethanolamine (TEA) buffer, pH 8.0, containing final concentrations of 5 mM MgCl2, 0.01% Tween20, 0.6mM fructose-6-phosphate (F6P) and 0.1mM ATP. Then, 23nl of compounds or DMSO were delivered to each well using a pin tool. One uL of T. cruzi PFK (0.1M TEA, 0.01% Tween20, 0.1% bovine serum albumin (BSA) and […] PFK, final concentrations) was then dispensed, and plates were incubated at room temperature for 45 min. The luminescent detection reagent, ADP-Glo (Promega), was then added in two steps: the first reagent, ADP-Glo (which converts remaining uncatalyzed ATP), was added at 2.5uL/well and incubated for ten minutes at room temperature, and the second component, Kinase Detection reagent (which converts ADP to ATP as a substrate for luciferase-based luminescence), was added immediately after at 5uL/well, followed by one final ten minute room temperature incubation. The plates were measured on a ViewLux plate reader for luminescent signal using a clear filter with a one second exposure. The %Activity was determined from the corrected luminescence values. 1x (1.25nM) and 0x PFK enzyme controls (untreated) were included to normalize %Activity of identified inhibitors; 0x enzyme values corresponded to 100%Activity (full inhibition), while 1x PFK enzyme values were used to normalize 0% Activity (no inhibition).

| Compound | Potency | activity, negative = inhibition |
| --- | --- | --- |
| Cc1cc(NS(=O)(=O)c2ccc(NC(=O)Cc3ccc(Cl)c(Cl)c3)cc2)n(C)n1 | 1160 nM (active) |  |
| Cc1cc(NS(=O)(=O)c2ccc(NS(=O)(=O)Cc3ccc(Cl)c(Cl)c3)cc2)no1 |  | -20.8% |
| Cc1cc(NC(=O)c2csc(NC(=O)Cc3ccc(Cl)c(Cl)c3)n2)no1 |  | -18.8% |
| Cc1cc(N[S+](=O)([O-])c2ccc(NC(=O)Cc3ccc(Cl)nc3)cc2)no1 | 20600 nM (active) |  |
| Cc1cc(NS(=O)(=O)c2cccc(NC(=O)Cc3ccc(Cl)c(Cl)c3)c2)no1 | 16300 nM (active) |  |
| O=C(Cc1ccc(Cl)c(Cl)c1)Nc1ccc(S(=O)(=O)Nc2cncnc2)cc1 | 730 nM (active) |  |
| CCOC(=O)c1cccc(NS(=O)(=O)c2ccc(NC(=O)Cc3ccc(Cl)c(Cl)c3)cc2)c1 |  | -18% |
| Cc1cc(NS(=O)(=O)CCNC(=O)Cc2ccc(Cl)c(Cl)c2)no1 | 16300 nM (active) |  |
| Cc1cc(NS(=O)(=O)c2ccc(NC(=O)Cc3ccc(C)c(F)c3)cc2)no1 | 4610 nM (active) |  |
| O=C(Cc1ccc(Cl)c(Cl)c1)Nc1ccc(S(=O)(=O)O)cc1 | 461 nM (active) |  |
| O=C(Cc1ccc(Cl)c(Cl)c1)Nc1ccc(S(=O)(=O)Nc2ccc(C(=O)O)cc2)cc1 | 291 nM (active) |  |
| Cc1cc(NS(=O)(=O)c2ccc(NC(=O)Cc3ccc(Cl)cc3)cc2)no1 | 1460 nM (active) |  |
| Cc1cc(N[S+](=O)([O-])c2ccc3cc(NC(=O)Cc4ccc(Cl)c(Cl)c4)ccc3c2)no1 | 4610 nM (active) |  |
| CN(C)c1cccc(NS(=O)(=O)c2ccc(NC(=O)Cc3ccc(Cl)c(Cl)c3)cc2)c1 | 11600 nM (active) |  |
| O=C(Cc1ccc(Cl)c(Cl)c1)Nc1ccc(S(=O)(=O)Nc2cccc(O)c2)cc1 | 1630 nM (active) |  |
| Cc1cc(NS(=O)(=O)c2ccc(NC(=O)Cc3ccc(Cl)cc3Cl)cc2)no1 | 14600 nM (active) |  |
| COc1ccc(CC(=O)Nc2ccc(S(=O)(=O)Nc3cc(C)on3)cc2)cc1OC |  | -4.76% |
| O=C(Cc1ccc(Cl)c(Cl)c1)Nc1ccc(S(=O)(=O)Nc2ccn[nH]2)cc1 | 730 nM (active) |  |

| Compound | Potency | activity, negative = inhibition |
| --- | --- | --- |
| Cc1cc(NS(=O)(=O)c2ccc(NC(=O)Cc3ccc(Cl)c(Cl)c3)cc2)on1 | 231 nM (active) |  |
| Cc1cc(NS(=O)(=O)Cc2ccc(NC(=O)Cc3ccc(Cl)c(Cl)c3)cc2)no1 | 3260 nM (active) |  |
| Cc1cc(NC(=O)c2ccc(NC(=O)Cc3ccc(Cl)c(Cl)c3)cc2)no1 |  | -18.9% |
| Cc1cc(NS(=O)(=O)c2ccc(C(=O)NCc3ccc(Cl)c(Cl)c3)cc2)no1 | 2910 nM (active) |  |
| Cc1cc(NS(=O)(=O)c2ccc(NCCc3ccc(Cl)c(Cl)c3)cc2)no1 | 16300 nM (active) |  |
| Cc1cc(NS(=O)(=O)c2ccc(NC(=O)Cc3ccc(Cl)c(C(F)(F)F)c3)cc2)no1 | 919 nM (active) |  |
| Cc1cc(NS(=O)(=O)c2ccc(N(C)C(=O)Cc3ccc(Cl)c(Cl)c3)cc2)no1 | 1300 nM (active) |  |
| Cc1cc(N(C)S(=O)(=O)c2ccc(NC(=O)Cc3ccc(Cl)c(Cl)c3)cc2)no1 | 2060 nM (active) |  |
| O=C(Cc1ccc(Cl)c(Cl)c1)Nc1ccc(S(=O)(=O)Nc2ccon2)cc1 | 130 nM (active) |  |
| O=C(Cc1ccc(Cl)c(Cl)c1)Nc1ccc(S(=O)(=O)Nc2ccccc2)cc1 | 16300 nM (active) |  |
| O=C(Cc1ccc(Cl)c(Cl)c1)Nc1ccc(S(=O)(=O)Nc2cccc(C(=O)O)c2)cc1 | 580 nM (active) |  |
| Cc1cc(NS(=O)(=O)c2ccc(NC(=O)Cc3cccc(Cl)c3)cc2)no1 | 2590 nM (active) |  |
| Cc1cc(NS(=O)(=O)c2ccc(NC(=O)Cc3ccc(Cl)c(Cl)c3)cc2)no1 | 231 nM (active) |  |
| Cc1cc(NS(=O)(=O)c2ccc(NC(=O)Cc3ccc(C)c(C)c3)cc2)no1 | 6510 nM (active) |  |
| Cc1cc(NS(=O)(=O)c2ccc(NC(=O)Cc3ccc(Cl)c(F)c3)cc2)no1 | 651 nM (active) |  |
| Cc1cc(NS(=O)(=O)c2ccc(NC(=O)CCc3ccc(Cl)c(Cl)c3)cc2)no1 | 6510 nM (active) |  |
| Cc1cc(NS(=O)(=O)c2ccc(NC(=O)Cc3ccc4ccccc4c3)cc2)no1 | 1830 nM (active) |  |
